# Shown is part of a subset that was picked to be rich in hits.
# Dicer inh = inhibitors of human Dicer processing of pre-microRNA; Q9UPY3; cat-ELCCA pre-miR-21 Dicer processing, chemiluminescence; hits give high values; z-score at 25 µM; actives 6% (n = 47,000); in the data active means z-score above about 3, passing the limit was not always enough;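 further: plate controls were vehicle for no effect and no enzyme for full effect; higher signal means more uncleaved substrate so more Dicer inhibition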
# The depositor's hits bear a star.
SMILES,Dicer inh
CN(C)Cc1c(O)ccc2c(=O)c(Oc3ccc4ccccc4c3)c(C(F)(F)F)oc12,-0.51
CNS(=O)(=O)c1cc(-c2nnc(Nc3ccc4c(c3)OCO4)c3ccccc23)ccc1C,4.8*
CCc1ccc(CN2CCN(S(C)(=O)=O)CC2)cc1,3.7*
CC(C)Cn1c(NC2CCCCC2)nc2c1c(=O)[nH]c(=O)n2C,0.18
CCn1c(NCc2cc(OC)ccc2OC)nc2ccccc21,2.8
COc1ccc(-c2c(C(F)(F)F)nn(C)c2NC(=O)C(C)(C)C)cc1,-0.02
CC1CCC(N2CCN(C(=O)c3ccco3)CC2)CC1 (stereo unspecified),0.07
Oc1ccc2ncccc2c1C(Nc1ccccn1)c1cccc(Cl)c1 (stereo unspecified),0.33
C=CCn1c(=S)sc2c(=O)n(/N=C/c3ccc(Cl)cc3Cl)c(C)nc21,-1.8
CSc1nnc2c(n1)OC(c1ccc(Br)cc1)N(C(C)=O)c1ccccc1-2 (stereo unspecified),-1.5
COc1ccc(S(=O)(=O)Nc2c(C)cc(O)cc2C)cc1,5.2*
Cc1cc(-c2nnc(SCC(=O)c3ccc4c(c3)OCCO4)o2)no1,-1.3
CCOC(=O)N1CCN(S(=O)(=O)c2c(C)cc(C)cc2C)CC1,1.2
CN(C)c1ccc2c3c(cccc13)C(=O)N(c1ccccc1)C2=O,3.4*
COC(=O)C1=C(C)NC(C)=C(C(=O)OC)C1c1cc(C(=O)OC)c(OC)cc1OC,-0.17
N#Cc1cnc(N2CCN(c3ccccc3)CC2)nc1N,-0.2
N#CCCN(CN1C(=O)C(=O)c2cc(Br)ccc21)C1CCCCC1,-3.1
COc1cccc(-c2cnc(NCc3ccc(Br)cc3)n2C)c1,0.77
COc1ccc2nc(C3C(=O)c4ccccc4C3=O)cc(Cl)c2c1,6.5*
Cc1cccc(OCCSc2nc3ccccc3n2CCO)c1,5.6*
O=C1c2ccccc2C(=O)N1c1cscc1S(=O)(=O)c1ccc(Cl)cc1,-1.6
CC1CCC2C(=O)N(c3ccc(Oc4ccccc4)cc3)C(=O)C2C1 (stereo unspecified),1.6
Cc1[nH]c2ccccc2c1C1(O)C(=O)N(Cc2ccc3c(c2)OCO3)c2ccccc21 (stereo unspecified),3.9*
CCOC(=O)N1CCN(S(=O)(=O)c2ccc3c(c2)OCCO3)CC1,1.4
c1ccc(-c2cc(C3=Nn4c(nnc4-c4cccs4)SC3)on2)cc1,0.25
SMILES,Dicer inh
O=C(OCCS(=O)(=O)c1ccccn1)c1ccccc1,-1.1
CCCOC(=O)CSc1[nH]c(=O)cc(C)c1C#N,-0.78
N#Cc1c(SCC(=O)c2cccc([N+](=O)[O-])c2)nc2c(c1-c1cccs1)CCCC2,-0.22
FC(F)(F)c1cc(-c2cccc(Br)c2)nc2ncnn12,3.9*
Clc1ccc(OCc2nc3c4c5c(sc4ncn3n2)CCCC5)cc1,1.2
CCOC(=O)/C(C#N)=C1\NC=CC=C1OC(C)=O,0.58
COc1ccc(OC)c(CN2CCN(Cc3ccc(OC)c(Br)c3)CC2)c1,-0.14
Cc1cc(C)c2c(c1)-c1cc(C)nn1C(c1ccc(O)c(O)c1)N2 (stereo unspecified),8.6*
O=c1[nH]nc(-c2ccccc2)c2ccccc12,-0.94
Clc1ccc(-c2nnc3sc(-c4cccs4)nn23)cc1,0.22
CCC(=O)Nc1nc(NC(=O)CC)nc(-c2ccccc2C)n1,2.9
Cc1onc(-c2ccccc2)c1NC(=O)Nc1ccccc1Oc1ccccc1,-0.79
O=C1OC(N2CCOCC2)c2ccccc21 (stereo unspecified),-0.8
Cc1cc(C)c(C#N)c(OCC(=O)Nc2ccc(Oc3ccccc3)cc2)n1,1.2
CCOC(=O)/C(N=Nc1ccc(F)cc1F)=C(\C)O,0.61
O=C1c2oc3ccccc3c(=O)c2C(c2cccc(O)c2)N1Cc1ccccc1Cl (stereo unspecified),1
COCCOC(=O)C1=C(C)NC2=C(C(=O)CCC2)C1c1ccc(F)c(F)c1 (stereo unspecified),28
Cc1ccc(C2=NN3C(C2)c2cc(Br)ccc2OC3c2ccncc2)s1 (stereo unspecified),4.3*
CC1(C)CC(=O)C(C(C2=C(O)CC(C)(C)CC2=O)c2cccc(O)c2O)C(=O)C1 (stereo unspecified),4.3*
O=C(CSc1nnc(-c2ccncc2)n1-c1ccccc1)c1ccccc1,-2.6
COc1cc(CNCCSc2nnnn2C)cc(Cl)c1OCc1ccc(Cl)cc1,0.17
CCN(CC)CCn1c(-c2ccc(OC)cc2)nc(=S)c2c1CC(C)(C)OC2,0.56
CCc1ccc(C2CC(c3cccc(C)c3)n3nc(N)nc3N2)cc1 (stereo unspecified),-0.17
